Bioassay records: PubChem, National Center for Advancing Translational Sciences (NCATS)
Sampled rows, rich in hits. Any-hit rate of the full collection: about 10%.
CtBP-E1A inh: CtBP/E1A binding inhibition. AlphaScreen GST-E1A/His-CtBP binding, 1536-well; active compounds read low. AID 651724. activity change, % (test concentration not listed). 340,000 compounds, 0.49% hits; in the data active = activity change below about -65%; inconclusive = mostly about -30% to -63%; note: % is set by controls: 0 for no effect and ±100 for the full control effect
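Homogeneous bead-based format: GST-tagged E1A captured on glutathione donor beads, His-tagged CtBP on nickel acceptor beads; compounds precede bead addition by 2 h at 37 °C.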
BAZ2B block: inhibitors of human BAZ2B bromodomain; Potency, µM (series often up to 114 µM), inactives show at the top dose activity change, negative = inhibition, hits mostly inhibitors; AlphaScreen BAZ2B-H3K14Ac peptide displacement; 360,000 compounds, 4.4% hits; note: potency is the fitted concentration of half-maximal effect; % is set by controls: 0 for no effect and ±100 for the full control effect; nearly all actives have a fitted effect of over 60% in size
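Complex of BAZ2B and biotin-H3K14Ac (50 nM apiece) forms over 30 min at RT, then faces library compounds up to 110 uM for another 30 min; AlphaScreen beads added, 20 min dark incubation, luminescence read.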
G9a block: inhibitors of human histone lysine methyltransferase G9a; G9a H3K9 monomethylation, AlphaScreen, 2 h; Potency, µM (series often up to 102 µM), for inactives: top-dose activity, negative = inhibition, hits mostly inhibitors; 350,000 compounds, 8.8% hits; note: potency is the fitted concentration of half-maximal effect; % is set by controls: 0 for no effect and ±100 for the full control effect; nearly all actives have a fitted effect of over 75% in size
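Step 1: enzyme (final 20 nM) with compound, 15 min RT. Step 2: substrate peptide 500 nM and SAM 20 uM, 2 h RT. Step 3: anti-H3K9me1 antibody and AlphaScreen beads, 10 min, then plate read.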
HP1b chromo inh: inhibitors of HP1-beta chromodomain binding to methylated histone tails; P83916; AlphaScreen HP1-beta / biotin-H3K9me3 peptide binding; Potency, µM (series often up to 114 µM), without a hit: top-dose activity change, negative = inhibition, usual class: inhibitors; 390,000 compounds, 0.56% hits; note: potency is the fitted concentration of half-maximal effect; nearly all actives have a fitted effect of over 70% in size
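HP1-beta protein (50 nM final) preincubated 30 min at room temperature with biotinylated H3(1-18)K9me3 peptide (50 nM) in PBS pH 7.4, 0.01% Tween-20, then compound added for 30 min. AlphaScreen streptavidin donor/nickel chelate acceptor beads (10 ug/mL final), 30 min dark, luminescence read.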
Six1-Eya2 blk: blocks human Six1 binding to Eya2; Q15475+O00167; AlphaScreen GST-Six1/His-Eya2 binding, biochemical; active compounds read low; activity change, % (test concentration not listed); 360,000 compounds, 0.56% hits; in the data active = activity change below about -65%; inconclusive = mostly about -30% to -63%; note: % is set by controls: 0 for no effect and ±100 for the full control effect
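Six1/Eya2 binding was read as AlphaScreen signal after compounds were pinned into GST-Six1 plus His-tagged Eya2 (5X stock 250/500 nM) in pH 8.0 Tris/NaCl/TCEP buffer, beads added, then incubated 1 h, 37 C, dark.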
JMJD2A Tudor inh: JMJD2A Tudor domain (human) inhibition; O75164; AlphaScreen JMJD2A-Tudor / H3K4me3 peptide binding; Potency, µM (highest dose often 114 µM), inactives show top-dose activity change, negative = inhibition, hits mostly inhibitors; 390,000 compounds, 4.4% hits; AID 504339; note: potency is the fitted concentration of half-maximal effect; % is set by controls: 0 for no effect and ±100 for the full control effect; nearly all actives have a fitted effect of over 50% in size
The depositor's hits bear a star; ? = inconclusive; / = no result shown; [ ] = dose if it differs, or a comment. Unless noted, calls come from the whole dose curve; as a rule, active = well fitted inhibition curve with a large enough effect; inconclusive = small, poorly fitted or top-dose-only effect; inactive = no such curve, though single readings can be large or run the other way.

SMILES	CtBP-E1A inh	BAZ2B block	G9a block	HP1b chromo inh	Six1-Eya2 blk	JMJD2A Tudor inh
C#CCOCCOCCOCCNc1nc(N2CCN(C(=O)[C@H](CCCN=C(N)N)n3cc(C(N)[C@@H](C)CC)nn3)CC2)nc(N2CCN(C(=O)[C@H](CCC(=O)O)n3cc([C@@H](N)[C@H](C)CC)nn3)CC2)n1 (stereo partly drawn)	-2	/	/	8%	-3	?
C=CCc1ccc(OCCCOc2ccc(C(=O)O)cc2)c(OC)c1	5	-11%	-30%	7%	-1	-14%
CCC(=O)N(Cc1ccc(S(N)(=O)=O)cc1)C1CC(=O)N(c2ccc(OC)cc2)C1=O (stereo not drawn)	4	-3%	8.9µM*	59%	7	-11%
CCC(C)c1ccc(S(=O)(=O)N2CCN(C(C)CC(=O)O)CC2)cc1 (stereo not drawn)	9	/	7.1µM*	-27%	9	3.5µM*
CCOC(=O)c1c(NC(=O)CSc2nnc(C)s2)sc2c1CCN(C)C2	?	-36%	4.5µM*	23%	?	?
CCN(CC)S(=O)(=O)c1ccc(NC(=O)CNC2CCCCC2)cc1	/	79µM*	25µM*	?	13	5.6µM*
Cc1ccc(Cn2c(=O)c3cccnc3n(CC(=O)Nc3cc(Cl)ccc3C)c2=O)cc1	/	-1%	7%[59 µM]	33%	/	3%
CCOc1ccc2nc(N3CCCC(C(=O)NCCc4ccc(SC)cc4)C3)sc2c1 (stereo not drawn)	/	-3%	-20%[59 µM]	26%	/	-6%
COc1ccc(C(=O)Cn2c(NCCCO)nc3ccccc32)cc1	1	/	/	/	11	/
COc1cc2c(cc1NC(=O)c1ccc(C)c([N+](=O)[O-])c1)oc1ccccc12	-23	-2%	-2%[59 µM]	-5%	-13	-5%
CCOC(=O)C1CCCN(C(=O)c2ccc(C)c(NC(=O)C3=C(C)OCCS3)c2)C1 (stereo not drawn)	1	-21%	43%	30%	0	-18%
COc1ccc(NCc2nnc(SCC(=O)c3ccc(C)cc3)o2)cc1	-11	?	14µM*	-23%	-13	?
O=C(NNS(=O)(=O)c1ccccc1F)c1cccc(S(=O)(=O)N2CCOCC2)c1	3	-5%	?	3%	12	11µM*
COc1ccc(C(=O)NC(=S)N2CCOCC2)cc1OC	/	-30%	50µM*	9%	10	-16%
Cc1ccc(-c2ccc(CCC(=O)O)n2-c2ccc(C(C)C)cc2)cc1	/	40µM*	16µM*	?	/	?
COc1cc(OC)cc(C2=Nn3c(nnc3-c3ccccc3O)SC2)c1	/	/	/	/	/	-23%
CCc1ccccc1OCC(=O)Nc1ccc(S(=O)(=O)Nc2nc(C)cc(C)n2)cc1	/	-5%	?	24%	/	-16%
COc1ccc(Nc2cc(C(=O)NCc3ccco3)c3ccccc3n2)cc1	/	-25%	-1%	/	/	/
CN1CCC(=NNC(=O)C(=O)NCc2ccccc2)CC1	7	-1%	40µM*	17%	5	-9%
COc1ccc(OC)c(CNC(=O)c2ccc3c(c2)c(C)c(C)n3C)c1	/	35µM*	?	-3%	/	?
Cc1ccc(NC(=O)CCc2nnc3n(C)c(=O)c4sccc4n23)cc1C	/	1%	-25%[59 µM]	19%	/	-7%
Cc1ccc(S(=O)(=O)c2c(C)nn(-c3ccccc3)c2OC(=O)c2ccccc2F)cc1	/	-16%	?	20%	/	?
Cc1ccc(/C=C/C(=O)Nc2cc(=O)n(C)c(=O)n2C)o1	0	-5%	4µM*	-29%	-15	?
COc1ccc2c(c1)Sc1ccccc1N2CCN(C)C	?	25µM*	?	32µM*	?	?
Cc1ccc(C(=O)/C=C/c2ccc(-c3ccc(C)cc3)o2)cc1	19	-34%	?	-25%	19	79µM*
SMILES	CtBP-E1A inh	BAZ2B block	G9a block	HP1b chromo inh	Six1-Eya2 blk	JMJD2A Tudor inh
COc1cccc(N/C=C/C(=O)c2ccc(Br)cc2)c1	33	/	/	80%	17	7%
CC(C)[C@H](N)c1cn([C@@H](CO)C(=O)N2CCNCC2)nn1	4	?	27%[2.33 µM]	15%	4	-31%
CC(C)COC(=O)Nc1nnc(Cc2ccccc2)s1	-4	-6%	-12%	-4%	0	18µM*
Cc1ccc[n+](Cc2ccc([N+](=O)[O-])cc2)c1	8	-7%	?	42%	1	5%
[O-]/C(=C(\C(=S)Nc1cccc2ccccc12)[n+]1cccc(CO)c1)c1ccc(Cl)s1	-12	32µM*	40µM*	-26%	-8	?
COc1ccc(Br)cc1/C(C)=N/NC1=NCCN1	8	-1%	?	8%	5	-26%
Cc1c(C#N)c(O)[nH]c(=O)c1N=Nc1ccc(S(N)(=O)=O)cc1	?	-12%	79µM*	?	11	?
Cc1oc(-c2cccc(Cl)c2)nc1CS(=O)(=O)CC(=O)NCc1ccccc1Cl	/	?	-5%[59 µM]	26%	/	-16%
CCOC(=O)C1=C(C)OC(N)=C(C#N)C1c1cc2c(cc1Br)OCO2 (stereo not drawn)	-11	-39%	?	-9%	-4	-34%
O=C(/C=C/c1cccs1)N1CCN(c2ccc(F)cc2)CC1	0	-5%	-3%	23%	2	-8%
CSc1ccc(CN(C)CCc2ccccn2)cc1	/	32µM*	/	?	13	25µM*
O=Nc1c(-c2ccccc2)cc2ccccn12	18	79µM*	40µM*	7%	-11	-36%
CCN1C(=O)/C(=C/N2CCc3ccccc3C2)SC1=S	-20	15%	/	15%	-20	-26%
CCOC(=O)c1ccc(-c2ccc(CO)o2)cc1	1	0%[57.1 µM]	45µM*	-3%	-3	-31%
